Test results: PubChem BioAssay (Tox21)
Where “and” joins values, the source holds several entries; their conditions need not be identical. Equal entries are not always repeated. A number with no mark means an inactive call. Inconclusive results are not listed. Where a call stands in place of a potency, no number is given. Calls of active or inactive are those of the source. Unless noted, calls come from the whole dose curve.

Legend:
[1] = Nuclear factor erythroid 2-related factor 2/antioxidant responsive element (Nrf2/ARE) small molecule agonists: luciferase reporter gene qHTS assay in human keratinocytes (AID 1919969); note: nearly all actives have a fitted effect of over 35% in size; note: potency is the fitted concentration of half-maximal effect
[2] = molecular target: Gonadotropin-releasing hormone receptor (Homo sapiens) (UniProt P30968); test: Human gonadotropin-releasing hormone receptor (GnRHR) small molecule agonists, calcium flux assay in GnRHR-HEK293 cells (AID 1920063); note: nearly all actives have a fitted effect of over 35% in size
Chain of Gonadotropin-releasing hormone receptor (Homo sapiens) (P30968 whole entry, looked up): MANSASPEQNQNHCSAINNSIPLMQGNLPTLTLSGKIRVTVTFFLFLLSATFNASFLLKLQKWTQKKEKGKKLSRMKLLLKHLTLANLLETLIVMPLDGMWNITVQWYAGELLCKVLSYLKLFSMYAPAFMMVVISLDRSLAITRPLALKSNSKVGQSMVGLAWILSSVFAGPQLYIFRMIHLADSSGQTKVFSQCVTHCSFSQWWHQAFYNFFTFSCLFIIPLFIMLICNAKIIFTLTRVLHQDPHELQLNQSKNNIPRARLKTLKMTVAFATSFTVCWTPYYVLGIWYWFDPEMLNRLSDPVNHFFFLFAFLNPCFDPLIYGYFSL
Summary of the method: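 Compounds dissolved in DMSO are pin-transferred onto dye-loaded GnRHR-HEK293 cells, which were seeded 18 h before at 37 C/5% CO2. Calcium signal is read as fluorescence intensity at 1 s intervals for 3 min.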

[3] = molecular target: KiSS-1 receptor (Homo sapiens) (UniProt Q969F8); test: Human kisspeptin (KISS1R) small molecule agonists, calcium flux assay in KISS1R-HEK293 cells (AID 1920064; active = well fitted activation curve with a large enough effect in the repeat runs)
Chain of KiSS-1 receptor (Homo sapiens) (Q969F8 whole entry, looked up): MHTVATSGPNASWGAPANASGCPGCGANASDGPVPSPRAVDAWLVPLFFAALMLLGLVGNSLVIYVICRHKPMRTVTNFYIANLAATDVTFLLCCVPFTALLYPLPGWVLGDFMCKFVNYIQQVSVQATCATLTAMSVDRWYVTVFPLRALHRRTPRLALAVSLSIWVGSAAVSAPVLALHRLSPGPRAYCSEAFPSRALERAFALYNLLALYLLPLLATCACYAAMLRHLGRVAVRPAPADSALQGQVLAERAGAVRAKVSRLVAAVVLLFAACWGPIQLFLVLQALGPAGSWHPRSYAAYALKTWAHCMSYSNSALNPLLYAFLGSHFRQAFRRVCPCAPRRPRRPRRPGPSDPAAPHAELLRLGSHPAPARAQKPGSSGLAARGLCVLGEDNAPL
Summary of the method: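 Cell line: HEK293, stable human KISS1R. Dye loading 1 h at 37 C after 18 h culture. Read: kinetic fluorescence, 480/540 nm, 3 min at 1 s intervals.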

[4] = G protein-coupled receptor (GPCR) small molecule agonists, calcium flux assay: HEK293 wild type cell line counter screen (AID 1920065)
Summary of the method: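 Tox21 10K compounds, 15 concentrations each in triplicate, pin-transferred in DMSO onto dye-loaded cells; kinetic read at 480/540 nm for 3 min, 1 s intervals.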

[5] = p53 small molecule agonists, cell-based qHTS assay with human liver microsomes (AID 1963577);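 note: p53 response element beta-lactamase reporter cells with liver microsomes plus NADPH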
Summary of the method: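 p53RE-bla cells; 5 h settle, 37 C/5% CO2; cpd + HLM 0.5 mg/mL + NADPH 0.5 mg/mL (final); 16 h 37 C; LiveBLAzer 2 h RT dark; fluorescence readout.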

[6] = p53 small molecule agonists, cell-based qHTS assay with rat liver microsomes (AID 1963578)
Summary of the method: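 Rat liver microsome activation: microsomes 0.5 mg/mL, NADPH 0.5 mg/mL final; p53RE-bla cells, 16 h 37 C; LiveBLAzer readout, 2 h RT dark.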

[7] = p53 small molecule agonists, cell-based qHTS assay with human liver microsomes: qHTS cell viability counter screen (AID 1963579); note: nearly all actives have a fitted effect of over 45% in size; note: potency is the fitted concentration of half-maximal effect
Summary of the method: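 Luminescent CellTiter-Glo read-out, 30 min at room temperature, gauged cytotoxicity in p53RE-bla cells exposed 16 h at 37 C to DMSO-dissolved compounds with metabolic activation by human liver microsomes and NADPH, each 0.5 mg/mL final.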

[8] = p53 small molecule agonists, cell-based qHTS assay with rat liver microsomes: qHTS cell viability counter screen (AID 1963580); note: nearly all actives have a fitted effect of over 45% in size
Summary of the method: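 Cytotoxicity counter screen: intracellular ATP read by CellTiter-Glo luminescence in the p53 reporter wells. HCT-116 p53RE-bla cells were treated for 16 h at 37 C alongside rat liver microsomes and NADPH, each 0.5 mg/mL final.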

[9] = p53 small molecule agonists, cell-based qHTS assay: qHTS cell viability counter screen (AID 1963581); note: nearly all actives have a fitted effect of over 45% in size
Summary of the method: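 ATP content measured by luminescence in HCT-116 p53RE-bla cells treated 16 h at 37 C, same wells as the reporter screen.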

[10] = p53 small molecule agonists, cell-based qHTS assay (AID 1963582; active = well fitted activation curve with a large enough effect in the signal ratio in the repeat runs, not every such curve was filed as active; the % refers to the signal ratio)
Summary of the method: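 16 h compound exposure (37 C) of p53 response element–bla cells, preceded by 5 h recovery at 37 C/5% CO2; read-out via LiveBLAzer B/G FRET substrate, 2 h RT, fluorescence intensity.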

[11] = molecular target: 5-hydroxytryptamine receptor 2A (Homo sapiens) (UniProt P28223); test: 5-hydroxytryptamine receptor 2A (HTR2A) small molecule antagonists, cell-based qHTS assay (AID 1963586); note: nearly all actives have a fitted effect of over 45% in size
Chain of 5-hydroxytryptamine receptor 2A (Homo sapiens) (P28223 whole entry, looked up): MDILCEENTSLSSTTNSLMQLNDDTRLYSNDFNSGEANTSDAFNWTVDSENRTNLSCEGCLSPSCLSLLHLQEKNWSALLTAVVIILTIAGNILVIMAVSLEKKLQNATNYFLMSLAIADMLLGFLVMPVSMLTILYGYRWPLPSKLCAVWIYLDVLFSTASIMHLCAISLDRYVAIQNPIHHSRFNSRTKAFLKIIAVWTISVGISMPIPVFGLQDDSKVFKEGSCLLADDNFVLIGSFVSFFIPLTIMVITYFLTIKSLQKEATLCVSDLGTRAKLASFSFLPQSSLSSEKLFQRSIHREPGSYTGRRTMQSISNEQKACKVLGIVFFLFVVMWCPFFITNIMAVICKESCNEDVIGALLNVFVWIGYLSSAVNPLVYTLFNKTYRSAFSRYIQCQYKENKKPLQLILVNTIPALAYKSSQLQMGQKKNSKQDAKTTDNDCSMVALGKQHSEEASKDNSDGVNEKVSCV
Summary of the method: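 CHO cells stably expressing human HTR2A were plated for 18 h at 37 C, then loaded with calcium dye for 1 h. Compounds were preincubated 5 min at room temperature before DOI (4 nM solution) was added. Kinetic fluorescence was read for 3 min.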

[12] = molecular target: Muscarinic acetylcholine receptor M1 (Homo sapiens) (UniProt P11229); test: Cholinergic receptor muscarinic 1 (CHRM1) small molecule antagonists, cell-based qHTS assay (AID 1963588); note: nearly all actives have a fitted effect of over 40% in size
Chain of Muscarinic acetylcholine receptor M1 (Homo sapiens) (P11229 whole entry, looked up): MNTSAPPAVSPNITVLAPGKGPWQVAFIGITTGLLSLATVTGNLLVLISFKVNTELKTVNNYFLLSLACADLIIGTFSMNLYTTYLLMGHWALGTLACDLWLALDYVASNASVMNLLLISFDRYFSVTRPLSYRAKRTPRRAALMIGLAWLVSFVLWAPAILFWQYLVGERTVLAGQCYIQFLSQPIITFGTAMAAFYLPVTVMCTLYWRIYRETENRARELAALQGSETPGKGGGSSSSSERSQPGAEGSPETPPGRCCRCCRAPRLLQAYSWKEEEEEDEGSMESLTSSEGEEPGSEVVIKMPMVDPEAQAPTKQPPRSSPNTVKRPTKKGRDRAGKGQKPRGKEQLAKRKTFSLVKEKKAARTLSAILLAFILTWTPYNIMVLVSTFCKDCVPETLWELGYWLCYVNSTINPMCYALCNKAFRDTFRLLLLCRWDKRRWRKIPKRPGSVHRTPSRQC
Summary of the method: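 Compounds were tested at 15 concentrations in three independent runs. Dye-loaded CHRM1-CHO cells were exposed 5 min at room temperature before stimulation by acetylcholine added at 50nM. Intracellular calcium was read kinetically on FDSS for 3 min.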

[13] = molecular target: Muscarinic acetylcholine receptor M1 (Homo sapiens) (UniProt P11229); test: Cholinergic receptor muscarinic 1 (CHRM1) small molecule agonists, cell-based qHTS assay (AID 1963589); note: nearly all actives have a fitted effect of over 35% in size
Summary of the method: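 Homogeneous fluorescence calcium flux, agonist mode. Human M1-expressing CHO cells; compound dosed at 15 concentrations, three independent runs; signal sampled every 1 sec.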

[14] = molecular target: Beta-2 adrenergic receptor (Homo sapiens) (UniProt P07550); test: Adrenergic beta2 receptor (ADRB2) small molecule antagonists, cell-based qHTS assay (AID 1963592); note: series mostly up to about 92 µM; nearly all actives have a fitted effect of over 50% in size
Chain of Beta-2 adrenergic receptor (Homo sapiens) (P07550 whole entry, looked up): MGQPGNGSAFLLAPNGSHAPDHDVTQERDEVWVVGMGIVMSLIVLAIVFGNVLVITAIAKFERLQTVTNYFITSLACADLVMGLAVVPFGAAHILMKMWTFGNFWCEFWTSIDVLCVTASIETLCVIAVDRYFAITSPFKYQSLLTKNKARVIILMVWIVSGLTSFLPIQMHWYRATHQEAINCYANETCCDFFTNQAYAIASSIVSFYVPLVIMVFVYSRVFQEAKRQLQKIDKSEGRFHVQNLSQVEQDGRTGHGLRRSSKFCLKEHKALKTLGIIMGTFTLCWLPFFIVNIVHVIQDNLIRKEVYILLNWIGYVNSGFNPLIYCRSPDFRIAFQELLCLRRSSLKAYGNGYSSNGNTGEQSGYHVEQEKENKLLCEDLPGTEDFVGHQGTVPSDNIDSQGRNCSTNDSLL
Summary of the method: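 Assay format: CHO-ADRB2 cells, 18-20hr seeding at 37C/5% CO2, then compound plus 1nM isoproterenol agonist mix for 0.5hr RT. Homogeneous time-resolved fluorescence cAMP detection after 1hr, expressed as 665/615 nm ratio.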

[15] = molecular target: D(2) dopamine receptor (Homo sapiens) (UniProt P14416); test: Dopamine D2 receptor (DRD2) small molecule agonists, cell-based qHTS assay (AID 1963594); note: nearly all actives have a fitted effect of over 35% in size
Chain of D(2) dopamine receptor (Homo sapiens) (P14416 whole entry, looked up): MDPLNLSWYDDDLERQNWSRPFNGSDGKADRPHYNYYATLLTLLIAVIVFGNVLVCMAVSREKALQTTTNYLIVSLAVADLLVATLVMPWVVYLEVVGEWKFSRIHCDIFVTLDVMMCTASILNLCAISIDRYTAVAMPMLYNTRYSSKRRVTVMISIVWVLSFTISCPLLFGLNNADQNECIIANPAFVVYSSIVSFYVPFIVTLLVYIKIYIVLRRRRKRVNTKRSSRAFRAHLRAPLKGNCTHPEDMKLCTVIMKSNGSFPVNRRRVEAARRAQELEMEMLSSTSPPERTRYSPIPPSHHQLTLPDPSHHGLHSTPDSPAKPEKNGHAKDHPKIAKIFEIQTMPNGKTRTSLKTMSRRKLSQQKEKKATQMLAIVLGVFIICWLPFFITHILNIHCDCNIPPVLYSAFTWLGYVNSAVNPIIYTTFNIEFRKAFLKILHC
Summary of the method: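 cAMP accumulation in DRD2-HEK293 cells measured by HTRF after 1 h detection; compounds added 10 min before NKH477 (200nM […]) forskolin-analogue stimulation, 30 min at room temperature, with Ro20-1724 present at 0.1 mM final.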

[16] = molecular target: D(2) dopamine receptor (Homo sapiens) (UniProt P14416); test: Dopamine D2 receptor (DRD2) small molecule antagonists, cell-based qHTS assay (AID 1963595; active = well fitted inhibition curve with a large enough effect in the signal ratio in the repeat runs, with a control signal flat; the % refers to the signal ratio)
Summary of the method: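 Stable D2 receptor HEK293 line, 24 h after seeding. Compound preincubated 10 min, then quinpirole (12 nM) with forskolin analogue NKH477 (200 nM), 30 min, room temperature. Detection by time-resolved FRET of cAMP.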

[17] = molecular target: 5-hydroxytryptamine receptor 2A (Homo sapiens) (UniProt P28223); test: 5-hydroxytryptamine receptor 2A (HTR2A) small molecule agonists, cell-based qHTS assay (AID 1963587); note: nearly all actives have a fitted effect of over 30% in size
Summary of the method: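 Kinetic calcium-flux fluorescence (2 min, 1 sec intervals) after compound addition in agonist mode. HTR2A-CHO cells were cultured 18 h, then dye-loaded 1 h at 37 C.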

[18] = cAMP Responsive Elements (CRE) small molecule antagonists, cell-based qHTS assay (AID 1963591; active = well fitted inhibition curve with a large enough effect in the signal ratio in the repeat runs, not every such curve was filed as active; the % refers to the signal ratio)
Summary of the method: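 First, CRE-bla HEK293T cells settled 18 h at 37 C. Next, compound and 0.25 uM final NKH477 were applied for 3 h. Last, LiveBLAzer B/G substrate was loaded for 2 h at room temperature.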

[19] = cAMP Responsive Elements (CRE) small molecule agonists, cell-based qHTS assay (AID 1963590)
Summary of the method: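 HEK 293T cells stably bearing CRE-bla were plated at 2,000 cells per well and rested 18 h. Compounds, positive controls or DMSO were added for 3 h at 37 C. LiveBLAzer B/G substrate was then loaded for 2 h at room temperature.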

SMILES: C1CN(SSN2CCOCC2)CCO1
- Potency [1]: 13.5 µM (active) and 68.6 µM (active)
- Potency [2]: inactive
- Potency [3]: inactive
- Potency [4]: inactive
- Potency [5]: inactive
- Potency [6]: inactive
- Potency [7]: inactive
- Potency [8]: inactive
- Potency [9]: inactive
- Potency [10]: inactive
- Potency [11]: inactive
- Potency [12]: inactive
- Potency [13]: inactive
- Potency [14]: inactive
- Potency [15]: inactive
- Potency [16]: inactive

SMILES: O=C(NCc1ncc(C(F)(F)F)cc1Cl)c1c(Cl)cccc1Cl
- Potency [1]: inactive
- Potency [2]: inactive
- Potency [3]: inactive
- Potency [4]: inactive
- Potency [5]: inactive
- Potency [6]: inactive
- Potency [7]: inactive
- Potency [8]: inactive
- Potency [10]: inactive
- Potency [11]: inactive
- Potency [17]: inactive
- Potency [13]: inactive
- Potency [18]: inactive
- Potency [14]: inactive
- Potency [15]: inactive
- Potency [16]: inactive

SMILES: CC(O)(c1ccc(Cl)cc1)c1ccc(Cl)cc1
- Potency [1]: inactive
- Potency [2]: inactive
- Potency [3]: inactive
- Potency [4]: inactive
- Potency [5]: inactive
- Potency [6]: inactive
- Potency [7]: 45.8 µM (active)
- Potency [9]: inactive
- Potency [10]: inactive
- Potency [13]: inactive
- Potency [15]: inactive
- Potency [16]: inactive

SMILES: CC(C)CCCCCCCOC(=O)c1ccc(C(=O)OCCCCCCCC(C)C)c(C(=O)OCCCCCCCC(C)C)c1
- Potency [1]: 24 µM (active)
- Potency [2]: inactive
- Potency [3]: inactive
- Potency [4]: inactive
- Potency [5]: inactive
- Potency [6]: inactive
- Potency [7]: 16 µM (active)
- Potency [9]: inactive
- Potency [10]: inactive
- Potency [11]: inactive
- Potency [17]: inactive
- Potency [12]: inactive
- Potency [13]: inactive
- Potency [19]: inactive
- Potency [18]: inactive
- Potency [14]: inactive
- Potency [15]: inactive
- Potency [16]: inactive

SMILES: OC12N=C(c3ccccc3)SC1Cc1cc(Cl)ccc12 (stereo unspecified)
- Potency [1]: 17.2 µM (active)
- Potency [2]: inactive
- Potency [3]: inactive
- Potency [4]: inactive
- Potency [5]: inactive
- Potency [6]: inactive
- Potency [7]: inactive
- Potency [8]: inactive
- Potency [10]: inactive
- Potency [11]: inactive
- Potency [17]: inactive
- Potency [12]: inactive
- Potency [13]: inactive
- Potency [19]: inactive
- Potency [18]: inactive
- Potency [15]: inactive
- Potency [16]: inactive

SMILES: Cc1cc(O)c2c(c1)C(=O)c1cc(O)cc(O)c1C2=O
- Potency [1]: 33.6 µM (active)
- Potency [2]: inactive
- Potency [3]: inactive
- Potency [4]: inactive
- Potency [5]: inactive
- Potency [6]: inactive
- Potency [7]: inactive
- Potency [8]: inactive
- Potency [9]: inactive
- Potency [11]: inactive
- Potency [17]: inactive
- Potency [12]: inactive
- Potency [13]: inactive
- Potency [14]: inactive
- Potency [15]: inactive

SMILES: Cc1cccc(O)c1N
- Potency [1]: 30.9 µM (active)
- Potency [2]: inactive
- Potency [3]: inactive
- Potency [4]: inactive
- Potency [5]: inactive
- Potency [6]: inactive
- Potency [7]: inactive
- Potency [8]: inactive
- Potency [10]: inactive
- Potency [11]: inactive
- Potency [17]: inactive
- Potency [12]: inactive
- Potency [13]: inactive
- Potency [18]: inactive
- Potency [14]: inactive
- Potency [15]: inactive
- Potency [16]: inactive

SMILES: C=Cc1ccc(O)c(OC)c1
- Potency [1]: 48.6 µM (active)
- Potency [2]: inactive
- Potency [3]: inactive
- Potency [4]: inactive
- Potency [5]: inactive
- Potency [6]: inactive
- Potency [7]: inactive
- Potency [9]: inactive
- Potency [10]: inactive
- Potency [11]: inactive
- Potency [17]: inactive
- Potency [12]: inactive
- Potency [13]: inactive
- Potency [19]: inactive
- Potency [18]: inactive
- Potency [15]: inactive
- Potency [16]: inactive

SMILES: O=S(=O)(O)c1cc(S(=O)(=O)O)c2c(N=Nc3ccccc3)c(O)ccc2c1
- Potency [1]: inactive
- Potency [2]: inactive
- Potency [3]: inactive
- Potency [4]: inactive
- Potency [5]: inactive
- Potency [6]: inactive
- Potency [7]: inactive
- Potency [8]: inactive
- Potency [9]: inactive
- Potency [11]: inactive
- Potency [17]: inactive
- Potency [12]: inactive
- Potency [13]: inactive
- Potency [19]: inactive
- Potency [18]: inactive

SMILES: CC(C)C(OC(=O)c1ccccc1)C(C)(C)COC(=O)c1ccccc1 (stereo unspecified)
- Potency [1]: 30.6 µM (active)
- Potency [2]: inactive
- Potency [3]: inactive
- Potency [4]: inactive
- Potency [5]: inactive
- Potency [6]: inactive
- Potency [7]: inactive
- Potency [8]: inactive
- Potency [9]: inactive
- Potency [11]: inactive
- Potency [17]: inactive
- Potency [12]: inactive
- Potency [13]: inactive
- Potency [18]: inactive
- Potency [14]: inactive
- Potency [15]: inactive
- Potency [16]: inactive

SMILES: CCCCCCCCCCCCN1CCCC1=O
- Potency [1]: inactive
- Potency [2]: inactive
- Potency [3]: inactive
- Potency [4]: inactive
- Potency [5]: inactive
- Potency [6]: inactive
- Potency [7]: inactive
- Potency [8]: inactive
- Potency [10]: inactive
- Potency [11]: inactive
- Potency [17]: inactive
- Potency [12]: inactive
- Potency [13]: inactive
- Potency [19]: inactive
- Potency [18]: inactive
- Potency [14]: inactive
- Potency [15]: inactive
- Potency [16]: inactive

SMILES: COc1ccc(C(=O)c2ccc(C)cc2)c(O)c1
- Potency [1]: 31 µM (active)
- Potency [2]: inactive
- Potency [3]: inactive
- Potency [4]: inactive
- Potency [5]: inactive
- Potency [6]: inactive
- Potency [7]: inactive
- Potency [8]: inactive
- Potency [9]: inactive
- Potency [11]: inactive
- Potency [17]: inactive
- Potency [12]: inactive
- Potency [13]: inactive
- Potency [18]: inactive
- Potency [14]: inactive
- Potency [15]: inactive
- Potency [16]: inactive

SMILES: CC(=O)CC(=O)c1ccccc1
- Potency [1]: 54.8 µM (active)
- Potency [2]: inactive
- Potency [3]: inactive
- Potency [4]: inactive
- Potency [5]: inactive
- Potency [6]: inactive
- Potency [7]: inactive
- Potency [8]: inactive
- Potency [11]: inactive
- Potency [17]: inactive
- Potency [12]: inactive
- Potency [13]: inactive
- Potency [18]: inactive
- Potency [14]: inactive
- Potency [15]: inactive
- Potency [16]: inactive
